The values that follow come from PubChem BioAssay (NCATS).

Inconclusive results are not listed. Activity calls are given as the source filed them. The call rests on the fitted dose curve; in most records, active means well fitted inhibition curve with a large enough effect; inconclusive means small, poorly fitted or top-dose-only effect; inactive means no such curve, though single readings can be large or run the other way.

This assay is described as follows: P-glycoprotein substrates identified in KB-3-1 adenocarcinoma cell line, qHTS therapeutic library screen (AID 1346986). Further: nearly all actives have a fitted effect of over 60% in size. The conditions noted are these: KB-3-1 parental cells viability, CellTiter-Glo, 72 h; series mostly up to 44.5 µM. Here is the method: The ATP-binding cassette transporters P-glycoprotein (P-gp) is known to limit brain penetration of many chemotherapy drugs. […] We used the CellTiter-Glo viability assay to test library compounds against the parental KB-3-1 human cervical adenocarcinoma cell line and the colchicine-selected sub-line KB-8-5-11 that over-expresses P-gp. KB-8-5-11 cells were also tested in the presence of a P-gp inhibitor (tariquidar) to assess reversability of transporter-mediated resistance. Of the tested compounds, a total of 90 P-gp substrates were identified including 55 newly identified P-gp substrates. Substrates were confirmed using an orthogonal killing assay against HEK-293 cells transfected with P-gp. As exemplars, we confirmed that AT7159 (cyclin-dependent kinase inhibitor); AT9283, (Janus kinase 2/3 inhibitor); ispinesib (kinesin spindle protein inhibitor); gedatolisib (PKI-587, phosphoinositide 3-kinase/mammalian target of rampamycin inhibitor); GSK-690693 (AKT inhibitor); and KW-2478 (heat shock protein 90 inhibitor) were substrates , and direct ATPase stimulation was assessed. ABCG2 was also found to confer high levels of resistance to AT9283, GSK-690693 and gedatolisib, while ispinesib, AT7519 and KW-2478 were weaker substrates.
The HeLa derivative cell line, KB-3-1, and its colchicine-selected, P-gp-overexpressing subline, KB-8-5-11 were maintained in DMEM with 10% FCS and Pen/Strep with glutamine at 37 degree C in 5% CO2. For KB-8-5-11 cells, colchicine was added to the medium at a concentration of 100 ng/mL. HEK-293 cells transfected with empty vector (pcDNA) or vector containing human ABCB1 (MDR-19) or ABCG2 (R-5) have been described previously (Robey, Lin, Qiu, Chan & Bates, 2011) and were maintained in EMEM supplemented with 10% FCS, Pen/Strep and glutamine with 2 mg/ml G418 to select for the expression of the transporter. Cultures were confirmed to be free of mycoplasma infection using the MycoAlert Mycoplasma Detection Kit (Lonza, Walkersville, MD). For the screen, assay medium was identical to culture medium except for KB-8-5-11 where colchicine was excluded from the medium.
All cell lines were plated into 1536-well plates at 500 cells/well in 5 uL media. Compounds were then pinned in dose-response using a 1536-head pin tool (Kalypsis, San Diego, CA) and plates were incubated at 37 degree C in 5% CO2 for an additional 72 h. CellTiter-Glo reagent (Promega) was dispensed into the wells, incubated for 5 min and luminescence was read on a ViewLux instrument (Perkin-Elmer). Cytotoxic compounds were defined as those that yielded a curve class of -1.1, -1.2, -2.1, -2.2, -2.3, or -2.4, a maximum response of >50% and an AC50 of < 10 uM. Cherry-picked hits from screening analysis were tested with both the KB pair of cell lines, and the pcDNA (empty vector control) and MDR-19 (P-gp overexpressing) pair were tested, in the absence and presence of tariquidar.
For the molecule `CC1CC(=O)[C@]2(O)C(C(=O)OCCc3ccc(O)cc3)=CO[C@@H](O[C@@H]3O[C@H](CO)[C@@H](O)[C@H](O)[C@H]3O)[C@H]12` (stereo not given in full), the “outcome” value is “inactive [at 17.4 µM]”.

As to `O=C(Cn1c2ccccc2c2nc3n(c(=O)c21)CCS3)N1CCCC1`, the outcome was inactive.

Consider `C[C@@H]1C[C@@H](O)[C@@]23CO[C@]2(CO)C[C@@H](O)CC3[C@@]12CC(c1ccoc1)OC2=O` (stereo not given in full), for which the result was inactive.

Turning to `Nc1ncnc2c1c(COc1cccc(Cl)c1)nn2C1CCOCC1`, the outcome was inactive.

Turning to `CC(=O)OC1C(C)C2C(OC3OC(CO)C(O)C(O)C3O)OC=C(C(=O)O)C2C1OC(=O)c1ccccc1` (stereo not given), the “outcome” value was “inactive [at 17.4 µM]”.

As for `O=C(/C=C/c1ccc(O)c(O)c1)O[C@H]1[C@@H]2C=CO[C@@H](O[C@@H]3O[C@H](CO)[C@@H](O)[C@H](O)[C@H]3O)[C@@H]2[C@@]2(CO)O[C@@H]12`, the “outcome” value was “inactive [at 17.4 µM]”.

With H-DPPDPDRFYGMM-NH2, the “outcome” value was “inactive [at 17.4 µM]”.

Consider `CC1(C)CC[C@]2(C(=O)O[C@@H]3O[C@H](CO)[C@@H](O)[C@H](O)[C@H]3O)CC[C@]3(C)C(=CCC4[C@@]5(C)CC[C@H](OC6OC(C(=O)O)C(OC7OC(CO)C(O)C(O)C7O)C(O)C6O)C(C)(C)C5CC[C@]43C)C2C1` (stereo not given in full), for which the outcome is “inactive [at 9.29 µM]”.

For the molecule `COC(=O)C1=CO[C@@H](O[C@@H]2O[C@H](CO)[C@@H](O)[C@H](O)[C@H]2O)[C@@H]2[C@@H](C)[C@@H](O)C(O)[C@H]12` (stereo not given in full), the “outcome” value is “inactive [at 17.4 µM]”.

As to `C/C=C(/C)C(=O)OC1CC(C)(C)CC2C3=CCC4C5(C)CCC(OC6OC(C)C(OC7OC(C(=O)O)C(O)C(OC8OC(CO)C(O)C(O)C8OC8OC(CO)C(O)C(O)C8O)C7O)C(O)C6O)C(C)(C)C5CCC4(C)C3(C)C(OC(=O)/C=C/C=C/C=C/CCC)C(OC(C)=O)C12CO` (stereo not given), the outcome was “inactive [at 9.29 µM]”.

On to `C=CC(C)(O)CC/C=C(\C)C(=O)O[C@@H]1[C@@H](O)[C@H](OC(C)(C=C)CC/C=C(\C)C(=O)O[C@@H]2O[C@H](CO)[C@@H](O)[C@H](O)[C@H]2O)O[C@H](CO)[C@H]1OC(=O)/C(C)=C/CCC(C)(O)C=C` (stereo not given in full), for which the outcome was “inactive [at 9.29 µM]”.

As for `C[C@H](O)C(O)(C(=O)OCc1ccccc1NC(=O)CCC(N)C(=O)O)[C@H](C)O` (stereo not given in full), the “outcome” value was “inactive [at 17.4 µM]”.

On to `C=C1CC[C@@]2(OC1)O[C@H]1CC3[C@@H]4CC=C5C[C@@H](O)C[C@@H](O[C@@H]6OC[C@H](O)[C@H](O)[C@H]6O[C@@H]6O[C@@H](C)[C@H](O)[C@@H](O)[C@H]6O)[C@]5(C)C4CC[C@]3(C)[C@H]1[C@@H]2C` (stereo not given in full), for which the “outcome” value was “inactive [at 17.4 µM]”.

Turning to `C=C1[C@@H]2CC[C@@]3(C)[C@H](c4ccoc4)OC(=O)C[C@]13O[C@H]1CC(=O)C(C)(C)[C@H](C(O)C(=O)OC)[C@]12C` (stereo not given in full), the “outcome” value is “inactive [at 17.4 µM]”.

For the molecule `C/C=C(\C)C(=O)OC[C@H]1O[C@@H](O[C@H]2[C@@H](O[C@H]3O[C@H](COC(=O)/C(C)=C/C)[C@@H](O)[C@H](O)[C@H]3O[C@@H]3O[C@H](CO)[C@@H](O)[C@H](OC(=O)/C(C)=C/C)[C@H]3O)O[C@H](COC(=O)/C(C)=C/C)[C@@H](O)[C@@H]2O)[C@H](O)[C@@H](O)[C@@H]1O`, the outcome was “inactive [at 9.29 µM]”.

For `COC(=O)C1=CO[C@@H](O[C@@H]2O[C@H](CO)[C@@H](O)[C@H](O)[C@H]2O)[C@@H]2[C@@H](CO)[C@@H](O)C(O)[C@H]12` (stereo not given in full), the “outcome” value was “inactive [at 17.4 µM]”.

For the molecule `COc1cc(/C=C/CO[C@@H]2O[C@H](CO)[C@@H](O)[C@H](O)[C@H]2O)cc(OC)c1O[C@@H]1O[C@H](CO)[C@@H](O)[C@H](O)[C@H]1O`, the “outcome” value was “inactive [at 17.4 µM]”.

With `C=C1CCC2(OC1)OC1CC3C4CC=C5CC(O)CC(O[C@@H]6OC[C@H](OC(=O)C(O)C(C)CC)[C@H](O)[C@H]6O[C@@H]6O[C@@H](C)[C@H](O)[C@@H](O)[C@H]6O)C5(C)C4CCC3(C)C1C2C` (stereo not given in full), the outcome was “inactive [at 9.29 µM]”.

Consider `CN1CCN(C2=Nc3ccccc3Nc3ccc(O)cc32)CC1`, for which the result was inactive.

Regarding `COc1cc(O[C@@H]2O[C@H](CO[C@H]3OC[C@](O)(CO)[C@H]3O)[C@@H](O)[C@H](O)[C@H]2O)cc(OC)c1O`, the “outcome” value was “inactive [at 17.4 µM]”.

`COc1ccc(O[C@@H]2O[C@H](CO)[C@@H](O)[C@H](O)[C@H]2O)cc1OC`: the result was inactive.

In the case of `CC1OC(O[C@@H]2[C@H](O)[C@@H](OC3OC(CO)C(O)C(O)C3O)[C@H](OC(=O)[C@]34CCC(C)(C)C[C@H]3C3=CCC5[C@@]6(C)CC[C@H](O[C@@H]7O[C@H](C(=O)O)[C@@H](O)[C@H](O[C@@H]8OC[C@@H](O)[C@H](O)[C@H]8O)[C@H]7O[C@@H]7O[C@H](CO)[C@H](O)[C@H](O)[C@H]7O)[C@@](C)(C=O)C6CC[C@@]5(C)[C@]3(C)C[C@H]4O)O[C@@H]2C)C(O)C(O)C1OC1OCC(O)C(O)C1O` (stereo not given in full), the outcome was “inactive [at 5.11 µM]”.

Take `C=C1[C@H](OC(C)=O)[C@H]2[C@@H](OC(=O)c3ccccc3)[C@@H](C)C[C@]2(O)[C@@H](OC(C)=O)[C@H](C)/C=C/C(C)(C)C(=O)[C@H](OC(C)=O)[C@H]1OC(C)=O`: the “outcome” value is “inactive [at 17.4 µM]”.

`COc1cccc(OC)c1-c1cc(C(=O)N[C@@H](CC(C)C)C(=O)O)nn1-c1ccnc2cc(Cl)ccc12`: the result was inactive.

On to `C=CC(C)(O)C1CC2C3(C)CCCC(C)(C)C3C(O)C(O)C2(C)O1` (stereo not given), for which the result was inactive.

For `O=C(N[C@@H]1CC[C@@H](c2cccc(F)c2F)CN(CC(F)(F)F)C1=O)N1CCC(n2c(=O)[nH]c3ncccc32)CC1`, the result was inactive.

Turning to `CC(C)=CCC(O)[C@](C)(O)C1[C@H](O)C[C@@]2(C)C3CC=C4C(C[C@H](O)[C@@H](O[C@@H]5O[C@H](CO)[C@@H](O)[C@H](O)[C@H]5O)C4(C)C)[C@]3(C)C(=O)C[C@]12C` (stereo not given in full), the “outcome” value is “inactive [at 17.4 µM]”.

In the case of `COc1cc(C(=O)OCC2=CCC3C(C(=O)O)=COC(O[C@@H]4O[C@H](CO)[C@@H](O)[C@H](O)[C@H]4O)C23)ccc1O` (stereo not given in full), the “outcome” value is “inactive [at 17.4 µM]”.

For the molecule `C[C@@H]1O[C@@H](O[C@H]2[C@H](Oc3cc(O)c(C(=O)CCc4ccc(O)cc4)c(O)c3)O[C@H](CO)[C@@H](O)[C@@H]2O)[C@H](O)[C@H](O)[C@H]1O`, the outcome was inactive.

Take `CSC(=O)OCC1=C[C@@H]2OC(=O)C3=CO[C@@H](O[C@@H]4O[C@H](CO)[C@@H](O)[C@H](O)[C@H]4O)[C@H]1[C@@H]32`: the “outcome” value was “inactive [at 17.4 µM]”.

In the case of `N#CN1CCC[C@@H](n2nc(-c3ccc(Oc4ccc(F)cc4F)cc3)c(C(N)=O)c2N)C1`, the outcome was inactive.

On to `COc1ccc(/C=C/C(N)=O)cc1OC`, for which the outcome was inactive.

Take `CC(C)(O)C(O)C(=O)OCc1ccc(O[C@@H]2O[C@H](CO)[C@@H](O)[C@H](O)[C@H]2O)cc1` (stereo not given in full): the “outcome” value was “inactive [at 17.4 µM]”.

Take `O=C(O[C@@H]1O[C@H](CO)[C@@H](O)[C@H](O)[C@H]1O)c1ccccc1`: the result was inactive.

Take `CC1(CO)CC(O)C2(C)CCC3(C)C(=CCC4C5(C=O)CCC(OC6OC(C(=O)O)C(O)C(O)C6OC6OC(C(=O)O)C(O)C(O)C6O)C(C)(C)C5CCC43C)C2C1` (stereo not given): the outcome was “inactive [at 9.29 µM]”.

As for `C[C@@H]1O[C@@H](O[C@H]2[C@H](O[C@H]3[C@H](O[C@H]4CC[C@@]5(C)C(CC[C@]6(C)C5CC=C5[C@@H]7CC(C)(C)CC(=O)[C@]7(C)CC[C@]56C)[C@@]4(C)CO)O[C@H](C(=O)O)[C@@H](O)[C@@H]3O)O[C@H](CO)[C@H](O)[C@@H]2O)[C@H](O)[C@H](O)[C@H]1O` (stereo not given in full), the outcome is “inactive [at 9.29 µM]”.

Turning to `C=C1C(O)CC2C(C(=O)O)=COC(O[C@@H]3O[C@H](COC(=O)c4ccc(O)cc4)[C@@H](O)[C@H](O)[C@H]3O)C12` (stereo not given in full), the “outcome” value was “inactive [at 17.4 µM]”.

Turning to `O=C(O)CCc1cc2ccoc2cc1O[C@@H]1O[C@H](CO)[C@@H](O)[C@H](O)[C@H]1O`, the result was inactive.

For the molecule `Cn1cc(CCn2cnc(-c3cnn(C)c3)c2-c2ccc(C#N)cc2)cn1`, the result was inactive.

With `CC1=CC(=O)CC(C)(C)[C@@]1(O)/C=C/C(C)O[C@@H]1O[C@H](CO)[C@@H](O)[C@H](O)[C@H]1O` (stereo not given in full), the “outcome” value was “inactive [at 17.4 µM]”.
